Laboratory results published in PubChem BioAssay AID624202 (National Center for Advancing Translational Sciences (NCATS), 2012).
Hit rate of the full screen: of about 380,000 compounds, about 4,000 (1.1%) were called active. Roughly 3% stayed inconclusive and do not appear here. Shown is part of a subset that was picked to be rich in actives. Unmarked numbers belong to inactive results. The call rests on the fitted dose curve; in most records, active means well fitted activation curve with a large enough effect; inconclusive means small, poorly fitted or top-dose-only effect; inactive means no such curve, though single readings can be large or run the other way.

Assay: qHTS Assay to Identify Small Molecule Activators of BRCA1 Expression; further: nearly all actives have a fitted effect of over 80% in size
Details: MCF7-BRCA1-FFLuc reporter, luminescence, 48 h; series mostly up to 46.1 µM; activation: at the top concentration
Outline: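 First, MCF7-BRCA1-FFLuc cells (2000/well) attach for 2 h; next, compounds are pin-added and incubated 48 h at 37 °C; finally, luciferase reagent is added and luminescence read after 15 min.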
Potency means the concentration at half of the fitted maximal effect.

SMILES | Potency | activation
NC1=NC(c2cc(F)cc(F)c2)n2c(nc3ccccc32)N1 (stereo not given) |  | 12.8%
Cc1ccc(-c2nn3c(=O)cc(CN4CCN(C(=O)Nc5cccc(C(F)(F)F)c5)CC4)nc3s2)cc1 |  | 0.612%
Cc1ccc(C(=O)Nc2nc3ccc(Cl)cc3s2)o1 | 0.891 µM (active) | 
O=C(c1nnc(-c2ccc(Cl)cc2)o1)C1CCCC1 | 11.2 µM (active) | 
COc1ccc(C(=O)OCC(=O)c2ccc(Cl)s2)c(OC)c1OC |  | -2.37%
C=CCNC(=O)c1ccccc1SCc1c(C)noc1C |  | -1.61%
COc1ccc(-c2noc(CSc3nc(C)cc(=O)[nH]3)n2)cc1OC |  | 6.36%
Oc1ccc(Cl)cc1C1C=C(c2ccc3c(c2)OCO3)NC(c2c(F)cccc2Cl)N1 (stereo not given) |  | -40.2%
Cc1ccccc1CN1CCC(CNC(=O)c2c(C)oc3ncnc(N4CCCCC4)c23)CC1 |  | 0%
COc1ccccc1C(=O)NCCC(=O)NC1=NCCS1 |  | -5.3%
Cc1cc2oc3ccc(NCCC4CCCN4C)cc3c(=O)c2cc1C (stereo not given) |  | -78%
CC(=O)Nc1ccc(NC(=O)C2CCCN(S(=O)(=O)c3ccc4c(c3)CCCC(=O)N4)C2)cc1 (stereo not given) |  | 7.29%
CCCCn1nc(C(=O)N2CCc3ccccc32)c2ccccc2c1=O |  | -9.5%
COc1ccc(C2Nc3ccc(NC(=O)COC(C)=O)cc3C(=O)N2Cc2ccccc2)cc1COc1ccc(NC(C)=O)cc1 (stereo not given) |  | 0%
CC(=O)Oc1ccc(C(=O)Nc2nccs2)cc1 | 11.2 µM (active) | 
Fc1ccc(COc2ccc(-c3nnco3)cc2)cc1 | 11.2 µM (active) | 
CCC(=O)Nc1ccc(C(=O)Nc2cccc(OC)c2)cc1 | 12.6 µM (active) | 
COc1cc(OC)cc(C(=O)Nc2c(C(=O)Nc3ccc(F)cc3)oc3ccccc23)c1 |  | -7.38%
CCC(C(=O)Nc1cc(OC)ccc1OC)n1c(=O)c(C(F)(F)F)nc2ccccc21 (stereo not given) |  | 0%
O=S(=O)(c1cccc(C(F)(F)F)c1)N1CCN(c2nc(-c3cccs3)nc3ccccc23)CC1 |  | 14.8%
OC(c1nnc(-c2ccccc2)o1)c1cccs1 (stereo not given) | 11.2 µM (active) | 
O=C(CSCc1cccs1)N1CCCC1 | 12.6 µM (active) | 
COc1ccc(/C=C/c2ccnc3ccccc23)cc1OC |  | -23.9%
C=CCNC(=O)c1ccc2nc(-c3ccco3)c(-c3ccco3)nc2c1 |  | 8.64%
O=C(Cc1ccc(F)cc1)N/N=C/c1ccc2c(c1)OCO2 | 3.98 µM (active) | 
CCS(=O)(=O)n1nc(-c2ccc(OC)cc2)nc1SC |  | 33.3%
Cc1cc(Cl)ccc1NC(=O)Cc1ccc(NC(=O)N2CCCCc3ccccc32)cc1 |  | 0%
O=C(C1CC1)N1CCc2cc(Br)cc(S(=O)(=O)N3CCN(c4ccccc4F)CC3)c21 |  | -3.63%

SMILES | Potency | activation
C/C(=C/c1ccccc1)C(=O)N1CCN(c2ccccc2)CC1 |  | -4.42%
COc1cccc2sc3cc(NCC[C@@H]4CCCN4C)ccc3c(=O)c12 | 11.2 µM (active) | 
OC(CBr)CN1CCCCC1 (stereo not given) |  | 0%
COc1cccc(CNC(=O)c2cc(=O)[nH]c3ccc(S(=O)(=O)N4CCCCC4)cc23)c1 |  | 3.87%
O=C(O)CCC(=O)Nc1ccc(N2CCOCC2)cc1 |  | 3.88%
COC(=O)c1ccc(C2C(C(=O)Nc3ccccc3)=C(C)Nc3nc4ccccc4n32)cc1 (stereo not given) |  | 1.34%
COc1cc2nc(SCC(=O)Nc3ccccc3F)n3nc(-c4ccccc4)nc3c2cc1OC |  | 0%
Cc1ccccc1OCCSc1nc2ccc(NC(=O)c3ccco3)cc2s1 |  | 0%
Nc1ccc(/C=C/c2ccnc3ccccc23)c([N+](=O)[O-])c1 |  | 16.1%
CCCCOC(=O)Nc1nccs1 |  | 57.8%
Cc1cccc(NC(=O)CSc2nc3c(oc4ccccc43)c(=O)n2-c2ccc(F)cc2)c1 |  | -1.49%
COC(=O)C1C(=O)c2c([nH]c(C(=O)OCCSC)c2C)CC1C (stereo not given) | 28.2 µM (active) | 
CCn1c(=O)n(CC)c2cc(N3CCCC3)c(NC(=O)c3ccccc3Br)cc21 |  | -43.1%
CCn1c(=O)c2cc(C(=O)NCCc3ccc(Cl)cc3)sc2c2ccccc21 |  | -7.3%
O=C(NC1CCN(Cc2ccccc2)CC1)c1ccc(Cn2c(=O)c3ccccc3n(Cc3cccc(F)c3)c2=O)cc1 |  | -0.126%
Cc1ccc(/C=N/NC(=O)CSc2nc3ccccc3o2)cc1 | 11.2 µM (active) | 
CCN(CC)C(=O)c1sc2nc(-c3ccccc3)ccc2c1N | 2.24 µM (active) | 
O=C(COc1cccc(-n2cnnn2)c1)NCCC1=CCCCC1 |  | -2.75%
O=C(CN1CCSCC1)N/N=C/c1ccc(F)cc1 |  | 5.61%
CC(=O)c1cccc(NC(=O)[C@@H](NC(N)=O)C(C)C)c1 |  | -13.3%
Cc1nn(Cc2ccc(Cl)cc2)c(Cl)c1/C=N/NC(=O)CNc1ccccc1F |  | 23%
O=C(OCc1cc(=O)n2nc(C3CC3)sc2n1)c1ccccc1Cl |  | 12%
Cc1cc(C)cc(NC(=O)NC2CCCCCCC2)c1 |  | 32.7%
CCCCCn1c(CCCNC(=O)c2ccccc2OC)nc2ccccc21 |  | -19.4%
CCOc1ccc(CCNC(=O)c2c(C)oc3ncn(C)c(=O)c23)cc1 |  | 3.41%
CCOC(=O)c1cccc(NS(=O)(=O)c2cc(-c3cnc(C)o3)ccc2OC)c1 |  | -14.7%
Cc1ccc(Cn2c(=O)n(CCCC(=O)NCc3ccccc3Cl)c(=O)c3ccccc32)cc1 |  | 0%
